Our source for the growth values is PubChem BioAssay (NCI).

Among the test systems are HCT-15 colon; HT29 colon; SNB-75 CNS; SNB-19 CNS; U251 CNS; PC-3 prostate; SK-MEL-5 melanoma; UACC-62 melanoma; LOX IMVI melanoma; SK-MEL-28 melanoma; SK-MEL-2 melanoma; EKVX NSCLC; SN12C renal; UO-31 renal; TK-10 renal; ACHN renal; CAKI-1 renal; CCRF-CEM leukemia; MOLT-4 leukemia; A498 renal.
Holding throughout (experiment): NCI-60 one-dose screen, 48 h (100 = growth as untreated, 0 = no growth, -100 = all killed)
Holding throughout (conditions): 10 µM unless noted

Where “and” joins values, the source holds several entries; their conditions need not be identical. Identical values can stand only once. Compounds without any hit were thinned out: in the full panel of roughly 83,000, 20% have a hit.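 Treatment: one concentration, 48 hours, 96-well format. Scoring: percent growth, with anything below 10 considered active.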 Calls of active or inactive are those of the source.

On to `Cc1cc(=O)[nH]c(O)c1C#N`, for which the growth is 98% (inactive) and 107% (inactive) in the assay on HCT-15 colon; 109% (inactive) and 116% (inactive) in the assay on HT29 colon; 72.5% (inactive) and 96.7% (inactive) in the assay with SNB-75 CNS; 98.4% (inactive) and 94.7% (inactive) in the assay on SNB-19 CNS; 101% (inactive) and 98.2% (inactive) in the assay with U251 CNS; 114% (inactive) and 102% (inactive) in the assay with PC-3 prostate. The growth with SK-MEL-5 melanoma was 100% (inactive) and 106% (inactive); in the assay with UACC-62 melanoma it was 97.7% (inactive) and 96.5% (inactive); in the assay on LOX IMVI melanoma, 98.5% (inactive) and 97.1% (inactive); in the assay with SK-MEL-28 melanoma, 98.2% (inactive) and 157% (inactive); with SK-MEL-2 melanoma, 108% (inactive); with EKVX NSCLC, 99.6% (inactive) and 99.9% (inactive). For the same compound, the growth with SN12C renal is 102% (inactive) and 93.7% (inactive); in the assay with UO-31 renal, 87.3% (inactive) and 105% (inactive); in the assay with TK-10 renal, 103% (inactive) and 92.9% (inactive); in the assay with ACHN renal it was 101% (inactive) and 95.7% (inactive); in the assay on CAKI-1 renal, 90.3% (inactive) and 60.5% (inactive); in the assay with CCRF-CEM leukemia, 113% (inactive) and 90.3% (inactive). Moreover, in the assay on MOLT-4 leukemia, the growth was 106% (inactive) and 101% (inactive).
On to `CNC(=O)c1cc(Oc2ccc(NC(=O)Nc3ccc(Cl)c(C(F)(F)F)c3)cc2)ccn1`, for which the growth is 1.74% (active) and 5.49% (active) in the assay on HCT-15 colon; -3.38% (active) and 9.81% (active) in the assay with HT29 colon; -38.9% (active) and 21.8% (inactive) in the assay on SNB-75 CNS; 13.3% (inactive) and 20.6% (inactive) in the assay on SNB-19 CNS; 1.89% (active) and 0.072% (active) in the assay with U251 CNS; 11.6% (inactive) and -9.74% (active) in the assay on PC-3 prostate. The growth with SK-MEL-5 melanoma was -73.1% (active) and -56.6% (active); in the assay on UACC-62 melanoma, -49.4% (active) and -25.5% (active); in the assay with LOX IMVI melanoma, -14.6% (active) and -55.1% (active); with SK-MEL-28 melanoma, -15.7% (active) and -26.7% (active); with SK-MEL-2 melanoma, -42.9% (active); in the assay on EKVX NSCLC it was 4.85% (active) and -2.85% (active). The growth in the assay with SN12C renal was 6.54% (active) and -7.24% (active); with UO-31 renal, -28.5% (active) and -81.1% (active); in the assay on ACHN renal, 5.96% (active) and 0% (active); with CAKI-1 renal it was 7.37% (active) and -32.6% (active); with A498 renal it was -73.7% (active) and -21.1% (active); in the assay with CCRF-CEM leukemia, 12% (inactive) and 18.6% (inactive). Besides, in the assay with MOLT-4 leukemia, the growth is -1.28% (active) and 25.8% (inactive).
Take `Oc1ccccc1C=NCC1CCC(CN=Cc2ccccc2O)CC1` (stereo not drawn): the growth in the assay with HCT-15 colon was 7.98% (active); in the assay with HT29 colon it was 17.1% (inactive); in the assay with SNB-75 CNS, 101% (inactive); in the assay with SNB-19 CNS, 94.6% (inactive); with U251 CNS it was 78.4% (inactive); in the assay with PC-3 prostate, 77.8% (inactive). Also, the growth with SK-MEL-5 melanoma is 92.8% (inactive); in the assay on UACC-62 melanoma it was 88.7% (inactive); in the assay on LOX IMVI melanoma, 80.2% (inactive); in the assay on SK-MEL-28 melanoma, 128% (inactive); in the assay on SK-MEL-2 melanoma, 12.8% (inactive); in the assay on EKVX NSCLC, 109% (inactive). Moreover, the growth with SN12C renal was 91% (inactive); with UO-31 renal, 72.4% (inactive); in the assay with ACHN renal, -13.8% (active); in the assay on CAKI-1 renal it was 46.1% (inactive); in the assay with A498 renal, 117% (inactive); with CCRF-CEM leukemia, 83.9% (inactive).
Turning to `Cc1cc(O)c(C(C)C)cc1N`, the growth is 101% (inactive) and 104% (inactive) in the assay on HCT-15 colon; 101% (inactive) and 116% (inactive) in the assay with HT29 colon; 79% (inactive) and 97% (inactive) in the assay with SNB-75 CNS; 117% (inactive) with SNB-19 CNS; 104% (inactive) and 103% (inactive) in the assay with U251 CNS; 106% (inactive) and 98.4% (inactive) in the assay with PC-3 prostate. Moreover, the growth was 106% (inactive) and 98.9% (inactive) in the assay on SK-MEL-5 melanoma; 97.5% (inactive) and 111% (inactive) with UACC-62 melanoma; 98.1% (inactive) and 94.7% (inactive) with LOX IMVI melanoma; 113% (inactive) and 111% (inactive) in the assay on SK-MEL-28 melanoma; 113% (inactive) and 119% (inactive) in the assay with SK-MEL-2 melanoma; 95% (inactive) and 104% (inactive) with EKVX NSCLC. The growth in the assay with SN12C renal is 114% (inactive); in the assay with UO-31 renal, 78% (inactive) and 95.5% (inactive); with ACHN renal, 93.3% (inactive) and 100% (inactive); in the assay with CAKI-1 renal, 107% (inactive) and 97.4% (inactive); in the assay with A498 renal, 92.3% (inactive) and 89.7% (inactive); in the assay with CCRF-CEM leukemia it was 105% (inactive) and 88.4% (inactive). The growth with MOLT-4 leukemia was 95.2% (inactive) and 103% (inactive).
`CCOC(=O)Nc1nc2ccccc2[nH]1`: the growth with HCT-15 colon was 102% (inactive) and 17.9% (inactive); with HT29 colon it was 104% (inactive) and 20.8% (inactive); with SNB-75 CNS, 102% (inactive) and 23.3% (inactive); with SNB-19 CNS, 99.9% (inactive) and 31.5% (inactive); in the assay on U251 CNS, 96.1% (inactive) and 26.2% (inactive); with PC-3 prostate, 98.7% (inactive) and 48% (inactive). The growth in the assay with SK-MEL-5 melanoma was 113% (inactive) and 19.3% (inactive); with UACC-62 melanoma it was 102% (inactive) and 30.8% (inactive); in the assay on LOX IMVI melanoma it was 99.8% (inactive) and 43.8% (inactive); in the assay with SK-MEL-28 melanoma it was 109% (inactive) and 32.6% (inactive); in the assay on SK-MEL-2 melanoma, 110% (inactive) and 51% (inactive); in the assay on EKVX NSCLC, 95.6% (inactive) and 68.4% (inactive). In addition, the growth is 95.1% (inactive) and 34.9% (inactive) in the assay on SN12C renal; 94.5% (inactive) and 51.5% (inactive) in the assay on UO-31 renal; 103% (inactive) and 52.6% (inactive) in the assay on ACHN renal; 93.6% (inactive) and 40.7% (inactive) in the assay with CAKI-1 renal; 98.9% (inactive) and 27.8% (inactive) with CCRF-CEM leukemia; 120% (inactive) and 16.7% (inactive) with MOLT-4 leukemia.
